According to PubChem BioAssay AID1159580 (chemical genetic matrix, 2015):
“And” between values parts separate entries of the source, which are not always exact repeats. Identical values can stand only once. Hit rate of the full screen: of about 5,500 compounds, about 2,000 (36%) were called active. About 18% were inconclusive and are not listed. No stated cut-off is given here; in the data, active means normalized growth mostly below about 0.91 (no sharp cut-off); inconclusive means no clear call, values can overlap the other calls; inactive means mostly above about 0.92. This is one part of the list.

Test: chemical genetic growth profiling, strain panel (AID 1159580);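 further: tested at 20 µM; growth read once vehicle control cultures reached saturation at 30 °C; 1 = growth at the plate median or of vehicle wells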
Conditions: S. cerevisiae deletion strains, growth OD

Measured: normalized growth

O=C(O)CCC1NCC2CC1CN1CCCCC21 (configuration not stated)
inactive: locus YAL013W, strain DEP1, stronger effect = lower value 1 | locus YAL021C, strain ccr4, stronger effect = lower value 0.97 | locus YAL026C, strain drs2, stronger effect = lower value 0.974 | locus YAL030W, strain snc1, stronger effect = lower value 0.969 | locus YBL061C, strain skt5, stronger effect = lower value 0.975 | locus YBR009C, strain hhf1, stronger effect = lower value 0.989 | locus YBR021W, strain FUR4, stronger effect = lower value 1.01 | locus YBR023C, strain chs3, stronger effect = lower value 0.983 | locus YBR171W, strain sec66, stronger effect = lower value 0.999 | locus YBR229C, strain ROT2, stronger effect = lower value 1.01 | locus YBR231C, strain swc5, stronger effect = lower value 0.986 | locus YBR279W, strain paf1, stronger effect = lower value 0.977 | locus YCL011C, strain gbp2, stronger effect = lower value 0.975 | locus YCL016C, strain dcc1, stronger effect = lower value 0.98 | locus YCL029C, strain bik1, stronger effect = lower value 0.997 | locus YCL061C, strain MRC1, stronger effect = lower value 0.989 | locus YCL069W, strain vba3, stronger effect = lower value 0.985 | locus YCR088W, strain abp1, stronger effect = lower value 0.982 | locus YDL005C, strain med2, stronger effect = lower value 0.969 | locus YDL035C, strain GPR1, stronger effect = lower value 1.02 | locus YDL040C, strain nat1, stronger effect = lower value 0.982 | locus YDL074C, strain BRE1, stronger effect = lower value 0.999 | locus YDL101C, strain DUN1, stronger effect = lower value 1 | locus YDL134C, strain PPH21, stronger effect = lower value 1 | locus YDL185W, strain tfp1, stronger effect = lower value 0.997 | locus YDL192W, strain arf1, stronger effect = lower value 0.998 | locus YDR001C, strain nth1, stronger effect = lower value 0.967 | locus YDR069C, strain doa4, stronger effect = lower value 0.987 | locus YDR101C, strain arx1, stronger effect = lower value 0.999 | locus YDR137W, strain rgp1, stronger effect = lower value 0.975 | locus YDR150W, strain NUM1, stronger effect = lower value 0.998 | locus YDR159W, strain sac3, stronger effect = lower value 0.978 | locus YDR162C, strain NBP2, stronger effect = lower value 1 | locus YDR195W, strain ref2 0.975 | locus YDR297W, strain sur2, stronger effect = lower value 0.974 | locus YDR318W, strain mcm21, stronger effect = lower value 1.02 | locus YDR334W, strain swr1, stronger effect = lower value 0.931 | locus YDR335W, strain msn5, stronger effect = lower value 0.969 | locus YDR388W, stronger effect = lower value 0.994 | locus YDR392W, strain spt3, stronger effect = lower value 0.914 | locus YDR502C, strain sam2, stronger effect = lower value 0.988 | locus YEL003W, strain gim4, stronger effect = lower value 0.967 | locus YEL037C, strain rad23, stronger effect = lower value 0.999 | locus YEL061C, strain CIN8 (second series), stronger effect = lower value 0.97 | locus YEL061C, strain CIN8, stronger effect = lower value 1.02 | locus YER015W, strain faa2, stronger effect = lower value 0.966 | locus YER016W, strain bim1, stronger effect = lower value 0.973 | locus YER110C, stronger effect = lower value 0.999 | locus YER111C, strain swi4, stronger effect = lower value 0.98 | locus YER155C, strain BEM2 (second series), stronger effect = lower value 0.999 | locus YER155C, strain BEM2, stronger effect = lower value 1 | locus YER167W, strain BCK2, stronger effect = lower value 1 | locus YFR010W, strain ubp6, stronger effect = lower value 0.974 | locus YGL078C, strain dbp3, stronger effect = lower value 0.982 | locus YGL086W, strain mad1, stronger effect = lower value 1.02 | locus YGL167C, strain pmr1, stronger effect = lower value 0.965 | locus YGL173C, strain kem1, stronger effect = lower value 0.963 | locus YGL227W, strain vid30, stronger effect = lower value 0.986 | locus YGL240W, strain doc1, stronger effect = lower value 0.985 | locus YGL248W, strain PDE1, stronger effect = lower value 1 | locus YGL253W, strain hxk2, stronger effect = lower value 0.978 | locus YGR078C, strain PAC10, stronger effect = lower value 1 | locus YGR135W, strain pre9, stronger effect = lower value 0.98 | locus YGR229C, strain SMI1, stronger effect = lower value 0.983 | locus YGR252W, strain gcn5, stronger effect = lower value 1.06 | locus YHR013C, strain ard1, stronger effect = lower value 0.95 | locus YHR027C, strain rpn1, stronger effect = lower value 0.953 | locus YHR030C, strain SLT2, stronger effect = lower value 1.01 and 1.03 | locus YHR079C, strain IRE1 (second series), stronger effect = lower value 1 | locus YHR079C, strain IRE1, stronger effect = lower value 1.01 | locus YHR094C, strain hxt1, stronger effect = lower value 0.999 | locus YHR129C, strain ARP1, stronger effect = lower value 1.01 | locus YHR142W, strain chs7, stronger effect = lower value 0.938 | locus YHR200W, strain rpn10, stronger effect = lower value 1 | locus YIL066C, strain RNR3, stronger effect = lower value 1.02 | locus YIL073C, strain SPO22, stronger effect = lower value 1.03 | locus YIL125W, strain kgd1, stronger effect = lower value 0.993 | locus YIR030C, strain dcg1, stronger effect = lower value 0.986 | locus YJL092W, strain hpr5, stronger effect = lower value 0.979 | locus YJL095W, strain BCK1 (second series), stronger effect = lower value 0.976 | locus YJL095W, strain BCK1, stronger effect = lower value 1 | locus YJL115W, strain asf1, stronger effect = lower value 0.958 | locus YJL129C, strain trk1, stronger effect = lower value 0.952 | locus YJL134W, strain LCB3, stronger effect = lower value 0.999 | locus YJL154C, strain vps35, stronger effect = lower value 0.967 | locus YJL164C, strain tpk1, stronger effect = lower value 0.976 | locus YJL166W, strain qcr8, stronger effect = lower value 0.975 | locus YJL168C, strain set2, stronger effect = lower value 0.995 | locus YJL187C, strain SWE1 (second series), stronger effect = lower value 1.01 | locus YJL187C, strain SWE1, stronger effect = lower value 0.974 | locus YJR043C, strain POL32, stronger effect = lower value 1.03 | locus YJR066W, strain TOR1, stronger effect = lower value 0.98
